# Measured values taken from PubChem BioAssay (NCATS).
# A number with no mark means an inactive call. Results filed as inconclusive are left out. Activity calls are given as the source filed them. Unless noted, the call rests on the fitted dose curve; in most records, active means well fitted curve in either direction with a large enough effect (not every such curve was filed as active); inconclusive means small, poorly fitted or top-dose-only effect, or another doubt; inactive means flat fitted curve, though single readings scatter. Residues, ends and D or L forms follow the SMILES beside them.
# Experiments:
# [1] = biological target: Lysosomal acid glucosylceramidase (Homo sapiens) (UniProt P04062); assay: Glucocerebrosidase-p2 (AID 348; in the data active means potency below about 10 µM; further: potency means the concentration at half of the fitted maximal effect); conditions: purified GBA, blue fluorogenic substrate, 40 min
# Lysosomal acid glucosylceramidase (Homo sapiens), sequence (P04062 whole entry, looked up): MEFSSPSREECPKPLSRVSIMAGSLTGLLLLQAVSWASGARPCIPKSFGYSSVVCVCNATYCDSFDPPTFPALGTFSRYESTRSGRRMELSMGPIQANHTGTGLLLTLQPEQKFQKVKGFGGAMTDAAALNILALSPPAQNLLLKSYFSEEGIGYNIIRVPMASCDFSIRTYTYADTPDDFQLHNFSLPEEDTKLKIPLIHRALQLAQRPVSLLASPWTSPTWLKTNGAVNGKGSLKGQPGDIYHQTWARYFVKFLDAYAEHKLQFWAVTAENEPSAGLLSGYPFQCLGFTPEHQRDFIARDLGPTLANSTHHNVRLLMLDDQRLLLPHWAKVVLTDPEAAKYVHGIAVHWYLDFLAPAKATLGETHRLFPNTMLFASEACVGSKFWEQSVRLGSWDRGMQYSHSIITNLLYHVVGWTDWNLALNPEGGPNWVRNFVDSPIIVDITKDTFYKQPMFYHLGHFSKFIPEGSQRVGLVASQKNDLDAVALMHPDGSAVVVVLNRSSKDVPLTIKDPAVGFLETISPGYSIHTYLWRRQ
# Summary of the method: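 Normal human glucocerebrosidase (0.2 nM) with blue fluorogenic substrate (80 uM final) in citrate/phosphate pH 5.9 with 10mM sodium taurocholate, 0.01% tween-20; 40 min RT, NaOH/glycine stop; fluorescence Ex 365/Em 440; AC50 from a titration from 0.6 nM upwards.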
# [2] = AP1 Signaling Pathway (AID 357); conditions: ME-180 AP-1-bla reporter, EGF-induced, beta-lactamase ratio, 5 h; at 7.69 µM (top of the series) unless noted;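 further: ME-180 reporter cells stimulated with EGF at its EC50 level; on the % scale 0 is the no-effect control and ±100 the full control effect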
# Summary of the method: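 Read-out was the 460nm/530nm emission ratio (excitation 405nm) after CCF4 loading for 2.5 hours at room temperature. Cells carried an AP-1-driven beta-lactamase reporter, were stimulated with EC50 EGF plus compound for 5 hours, and AC50 values came from titrations.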
# [3] = biological target: Cytochrome P450 1A2 (Homo sapiens) (UniProt P05177); assay: p450-cyp1a2 (AID 410; calls by dose curve; further: potency means the concentration at half of the fitted maximal effect;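 on activity change, negative = inhibition: -100% = full effect of reference inhibitor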)
# Cytochrome P450 1A2 (Homo sapiens), sequence (P05177 whole entry, looked up): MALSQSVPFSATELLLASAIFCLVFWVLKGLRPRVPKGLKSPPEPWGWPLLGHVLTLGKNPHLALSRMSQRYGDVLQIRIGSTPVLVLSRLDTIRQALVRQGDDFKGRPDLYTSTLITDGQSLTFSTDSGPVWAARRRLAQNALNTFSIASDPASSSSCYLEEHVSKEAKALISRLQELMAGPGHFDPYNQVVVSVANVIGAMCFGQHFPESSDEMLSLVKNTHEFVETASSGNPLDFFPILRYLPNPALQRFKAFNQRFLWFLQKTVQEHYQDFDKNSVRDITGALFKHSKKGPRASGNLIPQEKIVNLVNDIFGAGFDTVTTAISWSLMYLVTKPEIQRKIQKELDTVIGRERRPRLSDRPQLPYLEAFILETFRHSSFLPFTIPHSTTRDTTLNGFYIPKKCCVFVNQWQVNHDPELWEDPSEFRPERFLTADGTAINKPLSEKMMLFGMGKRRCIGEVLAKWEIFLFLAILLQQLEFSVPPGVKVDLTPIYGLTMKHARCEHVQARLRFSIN
# Summary of the method: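 20nM CYP1A2, 100uM Luciferin-ME (=Km), 100mM KPO4; cpd 10 min RT; +NADPH regen, 60 min RT; stop/detect 20 min; luminescence. Normalized to furafylline 57 uM = full inhibition.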
# [4] = NFAT Signaling Pathway (AID 444); conditions: Jurkat NFAT-bla M1, carbachol, beta-lactamase ratio, 5 h; at 7.69 µM (top of the series) unless noted;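 further: carbachol stimulus at about its EC50 of 1 µM final; on the % scale 0 is the no-effect control and ±100 the full control effect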
# Summary of the method: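 Read-out: CCF4 FRET ratio (460 nm/530 nm) after 1 h RT dye loading, used for %activity and AC50 from titration series. Cells: Jurkat NFAT-β-lactamase/M1 line, treated with compound plus 1 uM carbachol for 5 h, 37 °C.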
# [5] = Stat Signaling Pathway (AID 446); conditions: ME-180 (cervical carcinoma) SIE beta-lactamase reporter, IL-6 stimulated, 5 h; at 7.69 µM (top of the series) unless noted;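 further: ME-180 cervical cancer cells given 40 pM IL-6 alongside compound; SIE-controlled beta-lactamase reporter measured as 460/530 nm FRET emission ratio; on the % scale 0 is the no-effect control and ±100 the full control effect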
# Summary of the method: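 Overnight-plated ME-180 cells bearing a STAT Inducible Element beta-lactamase reporter; 5 h co-exposure to compound and 40 pM IL-6; values normalized to 300 pM IL-6 and 125 nM JAK inhibitor controls.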
# [6] = biological target: Glucocorticoid receptor (Homo sapiens) (UniProt P04150); assay: GR-GFP Redistribution (AID 450;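 active means compounds whose dose series gives a full or clear partial fitted curve of increased nuclear translocation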; further: potency means the concentration at half of the fitted maximal effect); conditions: U2OS GR-GFP nuclear translocation, laser cytometry, 2 h
# Glucocorticoid receptor (Homo sapiens), sequence (P04150 whole entry, looked up, the tested form may be a part): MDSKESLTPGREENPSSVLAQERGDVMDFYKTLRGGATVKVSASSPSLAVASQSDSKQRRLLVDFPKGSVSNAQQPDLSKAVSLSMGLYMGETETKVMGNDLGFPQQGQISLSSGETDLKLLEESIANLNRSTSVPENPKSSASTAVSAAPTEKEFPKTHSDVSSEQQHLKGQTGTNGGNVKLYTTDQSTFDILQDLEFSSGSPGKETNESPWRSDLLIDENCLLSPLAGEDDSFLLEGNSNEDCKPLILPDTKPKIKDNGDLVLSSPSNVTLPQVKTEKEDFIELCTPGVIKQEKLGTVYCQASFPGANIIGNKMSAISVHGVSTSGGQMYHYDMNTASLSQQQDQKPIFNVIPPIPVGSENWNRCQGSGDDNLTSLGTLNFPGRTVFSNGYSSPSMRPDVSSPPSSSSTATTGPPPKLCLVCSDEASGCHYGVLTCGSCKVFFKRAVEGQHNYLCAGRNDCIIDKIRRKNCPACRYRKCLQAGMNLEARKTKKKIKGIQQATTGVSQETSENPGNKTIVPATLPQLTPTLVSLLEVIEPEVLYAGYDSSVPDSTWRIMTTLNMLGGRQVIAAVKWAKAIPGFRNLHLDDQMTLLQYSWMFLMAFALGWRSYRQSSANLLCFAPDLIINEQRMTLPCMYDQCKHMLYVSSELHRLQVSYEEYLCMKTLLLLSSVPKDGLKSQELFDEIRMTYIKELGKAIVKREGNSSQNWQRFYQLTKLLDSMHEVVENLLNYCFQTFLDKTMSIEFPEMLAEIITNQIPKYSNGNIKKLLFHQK
# [7] = biological target: Glucocorticoid receptor (Homo sapiens) (UniProt P04150); assay: GR-EFC Redistribution (AID 451; calls by dose curve; further: potency means the concentration at half of the fitted maximal effect); conditions: CHO-K1 GR-EFC translocation, beta-gal luminescence, 2 h
# Summary of the method: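 Translocation of GR-ED fusion to nuclear EA restores b-gal, read by luminescence after 1 h room-temperature detection. Engineered CHO-K1 biosensor cells, 1,000/well, exposed 2 h at 37 C to titrations up to 46 uM final.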
# [8] = biological target: Mitogen-activated protein kinase 10 (Mus musculus) (UniProt Q61831); assay: JNK3 AlphaScreen Assay (AID 530);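 further: kinase came from lysate of stimulated human HepG2 cells; signal reports phosphorylation of biotinylated GST-cJun 1-79 at Ser73 with 10 µM ATP; on the % scale 0 is the no-effect control and ±100 the full control effect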
# Summary of the method: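 Kinase buffer: 20 mM Tris-HCl pH 7.6, 10 mM MgCl2, 1 mM DTT, 0.1 mM Na3VO4, 0.01% Tween-20; ATP 10 uM. Substrate biotin-GST-cJun(1-79), enzyme from activated HepG2 lysates. Detection by Ser73 phospho-antibody AlphaScreen.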
# [9] = biological target: 3',5'-cyclic-AMP phosphodiesterase 4B (Homo sapiens) (UniProt Q07343); assay: qHTS Assay for Inhibitors of PDE-IV (AID 607; active means well fitted activation curve with a large enough effect in the main read-out, with a control signal flat, not every such curve was filed as active; further: % of control where 0% means no effect)
# 3',5'-cyclic-AMP phosphodiesterase 4B (Homo sapiens), sequence (Q07343 whole entry, looked up): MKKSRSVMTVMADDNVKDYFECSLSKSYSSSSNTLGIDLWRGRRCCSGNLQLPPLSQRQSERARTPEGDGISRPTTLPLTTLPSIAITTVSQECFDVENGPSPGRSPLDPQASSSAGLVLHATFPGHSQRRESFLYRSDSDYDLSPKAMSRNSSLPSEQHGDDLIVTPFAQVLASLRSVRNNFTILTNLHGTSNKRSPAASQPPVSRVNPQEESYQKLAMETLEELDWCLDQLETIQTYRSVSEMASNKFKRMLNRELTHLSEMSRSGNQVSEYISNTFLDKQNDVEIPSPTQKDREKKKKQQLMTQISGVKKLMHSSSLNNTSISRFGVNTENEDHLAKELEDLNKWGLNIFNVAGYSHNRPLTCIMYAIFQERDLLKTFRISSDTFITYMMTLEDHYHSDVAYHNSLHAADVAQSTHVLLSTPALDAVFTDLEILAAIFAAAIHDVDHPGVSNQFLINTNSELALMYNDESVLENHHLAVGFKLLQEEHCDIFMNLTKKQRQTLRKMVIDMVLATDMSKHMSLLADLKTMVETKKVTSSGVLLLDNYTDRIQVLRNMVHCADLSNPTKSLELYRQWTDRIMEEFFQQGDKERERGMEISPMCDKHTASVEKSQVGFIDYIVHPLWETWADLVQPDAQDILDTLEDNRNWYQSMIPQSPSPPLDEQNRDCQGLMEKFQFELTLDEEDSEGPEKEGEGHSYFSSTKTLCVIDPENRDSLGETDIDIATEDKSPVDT
# Summary of the method: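 Live HEK293 cells with a modified cyclic nucleotide-gated (CNG) channel report intracellular cAMP via membrane-potential dye fluorescence (ex 535/em 590 nm). Endogenous PDE-IV was targeted. Compounds were tested at up to 22.9 uM final; RO 20-1724 100 uM served as control.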
Structure (SMILES),Potency [1] [µM],"activity change, negative = inhibition [2] [%]","activity change, negative = inhibition [3]","activity change, negative = inhibition [4] [%]","activity, negative = inhibition [5] [%]",Potency [6] [µM],Potency [7] [µM],Potency [8],Potency [9],Potency [3]
Cn1c(=O)c2[nH]c(COCc3nc4c([nH]3)c(=O)n(C)c(=O)n4C)nc2n(C)c1=O,> 11.4,6.66,4.5% [at 2.29 µM],5.77,-2.27,> 46,> 9.22,inactive,inactive,
NS(=O)(=O)c1ccc(NCc2cnc3ccccc3n2)cc1,> 11.4,5.55,-18.2% [at 2.29 µM],6.06,3.16,> 46,> 9.22,inactive,inactive,
CC1(CCC(=O)OC2CCCCC2)OCCO1,> 11.4,4.96,,19.8,4.55,> 46,> 9.22,inactive,inactive,inactive
CCc1ncc(CO)n1Cc1cccc2ccccc12,> 11.4,11.3,,6.66,10.1,> 46,> 9.22,inactive,inactive,inactive
Nc1nc(N)[n+]([O-])c(N)c1NCO,> 11.4,7.34,,9.37,7,> 46,> 9.22,inactive,inactive,inactive
O=C(O)c1c[nH]c2cc(OCc3ccccc3)ccc2c1=O,> 11.4,-8.18,,5.14,-8.65,> 46,> 9.22,inactive,inactive,inactive
CN1CCCC[C@@H]1CCN1CCCCC1,> 11.4,4.46,,-9.35,3.65,> 46,> 9.22,inactive,inactive,0.01 µM (active)
Cc1ccnc(NS(=O)(=O)c2ccc(N=[N+]=[N-])cc2)n1,> 11.4,-2.39,,4.09,1.25,> 46,> 9.22,inactive,inactive,inactive
OCCCN=C1CCCCC1,> 11.4,14.4,,7.24,-19.6,> 46,> 9.22,inactive,inactive,inactive
CCSC[C@@H](N)C(=O)O,> 11.4,5.2,-1.6% [at 2.29 µM],-9.5,0.221,> 46,> 9.22,inactive,inactive,
O=C1C2C3C=CC(C2C(=O)N1CN1CCOCC1)C1C2C(=O)N(CN4CCOCC4)C(=O)C2C31 (centres undefined),> 11.4,1.83,,6.33,11.2,> 46,> 9.22,inactive,inactive,inactive
C1CCN(CC[C@@H]2CCCCN2)CC1,> 11.4,12.5,,8.93,-0.348,> 46,> 9.22,inactive,inactive,inactive
CCC[C@H](Sc1nc(N)nc2nc[nH]c12)C(=O)O,> 11.4,-8.03,,-19.8,6.16,> 46,> 9.22,inactive,inactive,inactive
NCC(=O)NC1(C(=O)O)CCCC1 (HELM PEPTIDE1{G.[O=C(O)C1(N[*:1])CCCC1]}$$$$V2.0),> 11.4,4.89,,-2.62,12.2,> 46,> 9.22,inactive,inactive,inactive
c1ccc(CSc2nnc3c4ccccc4c4ccccc4c3n2)cc1,> 11.4,6.19,,-12.6,1.88,> 46,> 9.22,inactive,inactive,0.2 µM (active)
Oc1ccc2ccccc2c1C=NCc1c(O)ccc2ccccc12,> 11.4,-5.07,,12.6,-21.2,> 46,> 9.22,inactive,inactive,1.58 µM (active)
